Compound activity from PubChem BioAssay.
Rows were chosen to be rich in hits. Some 2.6% of all compounds tested hit in one or more screens of this group.
CRFBP-R2 block: CRF-BP/CRF-R2 complex antagonism. HEK293 CRF-R2/CRF-BP, CRF-induced calcium fluorescence. inhibition, % at 11.8 µM. 350,000 compounds, 0.59% hits;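 active = inhibition of the ligand-induced calcium signal above about 50% at the single tested concentration, limit read from the data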
CRFR2-BP ag: CRF-BP/CRF-R2 complex agonism. activation, % at 13.2 µM. 350,000 compounds, 0.46% hits. HEK293 CRF-R2/CRF-BP, calcium dye fluorescence (FLIPR); percent of saturating CRF peptide response;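 active = activation of at least 50%, plus an integration ratio under a set limit after plate pattern correction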;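 also: plate controls were neutral control wells without compound for no effect and CRF at EC100 for full effect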
IDE inh: inhibits human insulin-degrading enzyme in HEK cells. FAbetaB cleavage, fluorescence polarization. inhibition, % at 5.59 µM. 320,000 compounds, 0.41% hits;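 active = percent inhibition above the average of all tested compounds plus 3 SD, set per screening campaign, cut at about 16% in these data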;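 also: IDE supplied by intact live HEK cells; FP after avidin binding of uncleaved biotin substrate so inhibition keeps polarization high; 0% = DMSO wells and 100% = 60 µM reference IDE inhibitor Ii1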
Myeloid diff MLP: promotes myeloid progenitor differentiation. calls only at 10 µM. ER-HoxA9 myeloid progenitors, lysozyme-GFP differentiation, flow cytometry. 360,000 compounds, 1% hits. AID 624256;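 active = normalized GFP-positive differentiation at or above the plate's own cutoff, the solvent-only control mean plus 3 SD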;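 also: cells exposed to compound for four days before flow analysis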
IDE cell activ: boosts human insulin-degrading enzyme activity in HEK cells | P14735 | FAbeta-B cleavage, fluorescence polarization; 0% vehicle, 100% cell-free pure enzyme wells | activation, % at 5.96 µM | 340,000 compounds, 0.073% hits;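 active = activation above the mean of all tested compounds plus 3 SD, set per screening campaign, cut at about 17% in these data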
TPT1 inh: C. albicans TPT1 enzyme inhibition; recombinant caTPT1, FP RNA substrate dephosphorylation; inhibition, % at 5 µM; 300,000 compounds, 0.81% hits; AID 1962;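 active = inhibition above the mean of all tested compounds plus 3 SD, set per screening campaign, cut at about 24% in these data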;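 also: plate controls were DMSO alone for no effect and ferristatin control at 100 nM for full effect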
TPT1 inh confirm: confirmation of Candida albicans TPT1 inhibitors; shares compounds with TPT1 inh; inhibition, % at 5 µM; recombinant caTPT1, fluorescence polarization, RNase T1 coupled; 2,400 compounds, 74% hits;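 active = inhibition above the primary screen limit, the mean inhibition of all tested compounds plus 3 SD, cut at about 25% in these data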
RNase T1 inh: counter-screen for TPT1 inhibitors: inhibitors of Aspergillus oryzae RNase T1; shares compounds with TPT1 inh; RNase T1 cleavage, fluorescence polarization, 1536-well; inhibition, % at 5 µM; 2,400 compounds, 83% hits; AID 2153;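 active = inhibition above the solvent-only control well mean plus 3 SD, limit set per screening run, cut at about 23% in these data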;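 also: plate controls were DMSO wells with enzyme for no effect and wells without RNase T1 for full effect; inhibitors block cleavage so intact labeled substrate keeps polarization high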
Target sequence (P00651 whole entry, looked up): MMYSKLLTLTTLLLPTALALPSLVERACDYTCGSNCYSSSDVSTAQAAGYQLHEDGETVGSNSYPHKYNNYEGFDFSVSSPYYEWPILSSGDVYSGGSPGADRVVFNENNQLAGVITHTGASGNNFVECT
IDE cell inh cf: cellular human IDE inhibition, confirmation; shares compounds with IDE inh; inhibition, % at 5.59 µM; HEK cells, FAbetaB cleavage, fluorescence polarization; 1,200 compounds, 51% hits;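 active = mean inhibition across triplicate wells above the cutoff set by the earlier primary insulin-degrading enzyme screen, cut at about 16% in these data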;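 also: 0% = DMSO wells and 100% = 60 µM reference IDE inhibitor Ii1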
HEK cytotox: kills HEK cells in IDE inhibitor counter-screen; shares compounds with IDE inh; HEK293 cytotoxicity, ATP luminescence; inhibition, % at 5.59 µM; 1,200 compounds, 28% hits; in the data active = inhibition above about 22%;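 also: 0% = vehicle wells and 100% = reference cytotoxic drug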
Myeloid diff: promotes myeloid progenitor differentiation; ER-HoxA9 myeloid progenitors, GFP/Mac1 double-positive flow; 2,300 compounds, 2% hits; shares compounds with Myeloid diff MLP; calls only;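 active = share of green or green-and-red cells above 9 and 9% in run 1 or 4 and 3% in run 2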
GFP autofluor: counter-screen for myeloid differentiation promoters: compound fluorescence | ER-HoxA9 myeloid progenitors, no estrogen, GFP autofluorescence flow cytometry; vehicle wells 0%, positive control 100% | shares compounds with Myeloid diff MLP | fluorescence response, % (concentration not given with the values) | AID 651707 | 2,300 compounds, 7.4% hits;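 active = over 5% cells positive for green fluorescent reporter, or over 2% positive for both it and APC stain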;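 also: range taken on the double positive population between DMSO and positive control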
* marks the source's active call; other numbers are inactive results; i = inactive; ? = inconclusive; . = not tested or not shown; + = active, no number.

SMILES | CRFBP-R2 block | CRFR2-BP ag | IDE inh | Myeloid diff MLP | IDE cell activ | TPT1 inh | IDE cell inh cf | HEK cytotox | others
COc1ccc(S(=O)(=O)Nc2cccc(-c3ccc4nncn4n3)c2)cc1 | -4 | -1 | 1 | i | -4 | -2 | . | . | Myeloid diff=i;GFP autofluor=0
CCCCN1C(=O)/C(=C/C=C2/CC(C)(C)CN2C)SC1=S | -268 | 196* | 107* | i | -130 | 169* | 149* | 28* | TPT1 inh confirm=174*;RNase T1 inh=160*
CCCCN1CC(COCc2ccccc2)Oc2cccc(Oc3ccc(OC)cc3)c2S1(=O)=O (stereo not given) | 0 | 10 | . | i | 3 | . | . | .
COc1ccc(N/C=C2\CCOC2=O)cc1 | 4 | -3 | -4 | i | 4 | 7 | . | .
Cc1c(N2C(=O)/C(=C\c3ccc(N(C)C)cc3)N(C)C2=S)c(=O)n(-c2ccccc2)n1C | -26 | 12 | 53* | i | -36 | 150* | 40* | 13 | TPT1 inh confirm=132*;RNase T1 inh=133*
CCOC(=O)c1ccccc1NC(=O)c1ccc2nc[nH]c2c1 | -4 | 2 | 5 | i | 2 | 0 | . | .
N#C/C(=C/c1ccncc1)c1nc2ccccc2s1 | -60 | 23 | 44* | i | -17 | 30* | 1 | 18 | TPT1 inh confirm=14;RNase T1 inh=21
FC(F)(F)c1ccc(N2CCN(c3cc(-c4ccccc4)nc4ncnn34)CC2)nc1 | 5 | 1 | 15 | i | -17 | 1 | . | . | Myeloid diff=i;GFP autofluor=1
COc1cc(C2Nc3cccc4cccc(c34)N2)cc(OC)c1OC(C)=O | 2 | 2 | -8 | i | 0 | -6 | . | .
CCN1CCN(c2ccc(S(=O)(=O)N3CCCCC3)cc2NC(=O)/C=C/c2ccc(OC(F)F)cc2)CC1 | -19 | 0 | 0 | i | 4 | 2 | . | . | Myeloid diff=i;GFP autofluor=0
CCn1c(-c2cc(-c3ccccc3OC)nc3ccccc23)n[nH]c1=S | -6 | 2 | 16* | i | -23 | -2 | 10 | 8
CCN(CC)c1ccc2c(c1)OC(N)=C(C#N)C2c1cccnc1 (stereo not given) | -183 | 181* | 49* | ? | -28 | 71* | 31* | 70* | TPT1 inh confirm=57*;RNase T1 inh=64*
CC(=O)C1=C(O)C=C(c2ccco2)CC1c1ccco1 (stereo not given) | 0 | 0 | 2 | i | 5 | 4 | . | . | Myeloid diff=i;GFP autofluor=0
CC1=NN(c2ccccc2)C(=O)/C1=C/C=C/C=C/N(C)C | 9 | -1 | 18* | i | -13 | 124* | 11 | 27* | TPT1 inh confirm=94*;RNase T1 inh=102*
COc1cc(/C=C(\C#N)c2nc3ccccc3[nH]2)ccc1OC(=O)c1ccco1 | -70 | 12 | 114* | i | -107 | 15 | 153* | 12
Cc1n[nH]c(C)c1N1C(=O)c2cccc3c(N4CCCCCC4)ccc(c23)C1=O | -375 | 400* | 122* | + | -67 | -7 | 26* | 10
CCN1C(=O)/C(=C/C=C2/SCCN2C)SC1=S | -18 | 59* | 27* | i | -44 | + | 69* | 21 | TPT1 inh confirm=168*;RNase T1 inh=157*
Cc1cccc(C)c1N/C=C/c1onc(C)c1[N+](=O)[O-] | -3 | -2 | 7 | i | 4 | 6 | . | .
C=CCN1C(=O)C(Cc2ccc(C)cc2)S/C1=N/N=C/c1ccco1 (stereo not given) | -4 | 0 | 4 | . | 0 | -8 | . | . | Myeloid diff=i;GFP autofluor=1
CCCN1CCc2c(sc(NC(=O)c3ccc(S(=O)(=O)N(C)c4ccccc4)cc3)c2C(N)=O)C1 | -63 | 99* | 16* | + | -8 | 107* | 11 | 26* | TPT1 inh confirm=113*;RNase T1 inh=115*
CC(=O)/C(N=Nc1cc(C)ccc1O)=C(\C)O | -27 | 9 | -3 | + | -3 | 44* | . | . | TPT1 inh confirm=29*;RNase T1 inh=48*
CCN(CC)c1ccc2cc(S(=O)(=O)c3ccc(Cl)cc3)c(=O)oc2c1 | -83 | 118* | 6 | i | -18 | 86* | . | . | TPT1 inh confirm=98*;RNase T1 inh=104*;Myeloid diff=i;GFP autofluor=1
CCc1ccc(N2CC(C(=O)N3CCN(S(=O)(=O)c4cccc(F)c4)CC3)CC2=O)cc1 (stereo not given) | 1 | -1 | . | i | . | . | . | .
O=C1/C(=C/c2ccccc2)Nc2ccccc21 | -5 | 0 | 28* | i | -13 | 63* | 32* | 6 | TPT1 inh confirm=64*;RNase T1 inh=70*
COCCN1C(=O)/C(=C/c2ccc(N3CCCC3)cc2)SC1=S | -212 | 265* | 26* | + | -37 | 133* | 77* | 13 | TPT1 inh confirm=138*;RNase T1 inh=131*
SMILES | CRFBP-R2 block | CRFR2-BP ag | IDE inh | Myeloid diff MLP | IDE cell activ | TPT1 inh | IDE cell inh cf | HEK cytotox | others
CN(C)c1ccc(/C=C(/C#N)C(=O)NCc2ccccc2)o1 | -99 | 108* | 97* | i | -126 | 177* | 122* | 9 | TPT1 inh confirm=192*;RNase T1 inh=176*
CN(C)c1ccc(/C=C(/NC(=O)c2ccccc2Cl)C(=O)NCCN2CCOCC2)cc1 | 4 | 1 | 18* | i | 3 | 47* | 2 | 11 | TPT1 inh confirm=120*;RNase T1 inh=128*
CCc1ccc(Nc2n[n+](-c3ccccc3)c(-c3ccc(N(CC)CC)cc3)s2)cc1 | -101 | 67* | 19* | . | -8 | 105* | 23* | 58* | TPT1 inh confirm=115*;RNase T1 inh=112*
COc1cccc(CNS(=O)(=O)c2ccccc2Br)c1OC | 14 | -1 | . | i | -7 | . | . | . | Myeloid diff=i;GFP autofluor=1
CCN1C(=S)SC(=O)C1=C1C=C(C)N(CCO)C(C)=C1 | -16 | 6 | 13 | i | -10 | 38* | . | . | TPT1 inh confirm=53*;RNase T1 inh=62*;Myeloid diff=i;GFP autofluor=0
COc1cc(/C=C(\C#N)c2nc3ccccc3o2)ccc1O | -97 | 155* | 88* | + | -224 | 164* | 84* | 18 | TPT1 inh confirm=170*;RNase T1 inh=156*
CCCN(C(=O)c1nc2nc(C)cc(C)n2n1)c1c(N)n(Cc2ccccc2)c(=O)[nH]c1=O | 6 | -1 | 7 | i | 1 | . | . | .
O=C(O)CCCN1C(=O)/C(=C\c2ccc(-c3nc4ccccc4s3)o2)SC1=S | -118 | 109* | 13 | + | -14 | 30* | . | . | TPT1 inh confirm=48*;RNase T1 inh=75*;Myeloid diff=i;GFP autofluor=0
CCOC(=O)/C(=C\C=C1/Sc2ccccc2N1CC)C(C)=O | -370 | 313* | 123* | i | -103 | 186* | 156* | 23* | TPT1 inh confirm=196*;RNase T1 inh=176*
Cc1cc(NC(=O)Cc2ccsc2)ccc1Br | 5 | 2 | -5 | i | 2 | 1 | . | .
O=C1C=CC(=O)C(C2=C3C(=O)N(CCc4ccccc4)CC(=O)N3CCC2)=C1 | -8 | 2 | 40* | . | . | -6 | 10 | 124*
COc1ccc(C(=O)Nc2cccc(-c3ccc4nncn4n3)c2)cc1 | -11 | 3 | -1 | i | -8 | 2 | . | .
